# The supplement of paper PMC6555819
# What was measured:
# Assay in all cases: PBM binding z-score (relative to random genomic background probes); higher = stronger binding; sequences stand for … in GC…GCGATTGACAGCGTAGAATGAAGG
# [1] = tested on: FXR:RXRa (NR concentration 270 nM, RXRa partner concentration 90 nM)
# Method in brief: (§1)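 On custom Agilent 4×180K arrays, double-stranded probes with 34-nt variable regions carried direct-repeat seeds, single-nucleotide variants, half-site ablations or random human genomic background. Ligand-free nuclear receptor dimers were applied for 1 h, and binding was read with antibodies against each partner (one per run). Binding z-scores come from regression-normalized fluorescence, with the random background probes as reference.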
# [2] = tested on: LXRa:RXRa (NR concentration 270 nM, RXRa partner concentration 90 nM)
# Method in brief: as §1
# [3] = tested on: LXRa homodimer (NR concentration 270 nM)
# Method in brief: as §1
# [4] = tested on: LXRb:RXRa (NR concentration 270 nM, RXRa partner concentration 90 nM)
# Method in brief: as §1
# [5] = tested on: LXRb homodimer (NR concentration 270 nM)
# Method in brief: as §1
# [6] = tested on: PPARa:RXRa (NR concentration 270 nM, RXRa partner concentration 90 nM)
# Method in brief: as §1
# [7] = tested on: PPARg:RXRa (NR concentration 180 nM, RXRa partner concentration 90 nM)
# Method in brief: as §1
# [8] = tested on: PPARg:RXRa 270nM:90nM, anti-RXR (NR concentration 270 nM, RXRa partner concentration 90 nM)
# Method in brief: as §1
# [9] = tested on: PPARg:RXRa 30nM:10nM, anti-RXR (NR concentration 30 nM, RXRa partner concentration 10 nM)
# Method in brief: as §1
# [10] = tested on: PPARg:RXRa 90nM:30nM, anti-RXR (NR concentration 90 nM, RXRa partner concentration 30 nM)
# Method in brief: as §1
# [11] = tested on: PPARg:RXRa DBDmut IVT, anti-RXR (DBD mutation: RXRa K156A/R161A, NR concentration 270 nM, RXRa partner concentration 90 nM)
# Method in brief: as §1
# [12] = tested on: PPARg:RXRa IVT, anti-PPARg (NR concentration 270 nM, RXRa partner concentration 90 nM)
# Method in brief: as §1
# [13] = tested on: PPARg DBDmut:RXRa IVT, anti-PPARg (DBD mutation: PPARg1 K132A/R137A, NR concentration 270 nM, RXRa partner concentration 90 nM)
# Method in brief: as §1
# [14] = tested on: PPARg DBDmut IVT, anti-PPARg (DBD mutation: PPARg1 K132A/R137A, NR concentration 270 nM)
# Method in brief: as §1
# [15] = tested on: PPARg homodimer (NR concentration 180 nM)
# Method in brief: as §1
# [16] = tested on: PXR:RXRa (NR concentration 270 nM, RXRa partner concentration 90 nM)
# Method in brief: as §1
# [17] = tested on: PXR homodimer (NR concentration 270 nM)
# Method in brief: as §1
# [18] = tested on: RARa:RXR (NR concentration 270 nM, RXRa partner concentration 90 nM)
# Method in brief: as §1
# [19] = tested on: RARa homodimer (NR concentration 270 nM)
# Method in brief: as §1
# [20] = tested on: RARb:RXRa (NR concentration 270 nM, RXRa partner concentration 90 nM)
# Method in brief: as §1
Sequence,PBM binding z-score [1],PBM binding z-score [2],PBM binding z-score [3],PBM binding z-score [4],PBM binding z-score [5],PBM binding z-score [6],PBM binding z-score [7],PBM binding z-score [8],PBM binding z-score [9],PBM binding z-score [10],PBM binding z-score [11],PBM binding z-score [12],PBM binding z-score [13],PBM binding z-score [14],PBM binding z-score [15],PBM binding z-score [16],PBM binding z-score [17],PBM binding z-score [18],PBM binding z-score [19],PBM binding z-score [20]
CAAACTAGGTCACCGGATGGTCAAAGTCCGCATG,4.23,3.25,0.505,2.57,0.435,5.4,8.96,7.39,5.71,7.25,8.46,8.82,4.83,2.57,3.76,2.49,0.137,3.77,1.02,4.29
TCTTGTAGATCAAGCAGGTTAAGCAAGCCTGAGT,0.175,0.151,-0.473,0.104,-0.672,0.618,-0.429,1.09,2.44,1.39,1.65,0.529,-0.37,-0.0257,-0.443,0.0788,-0.00179,0.628,-0.655,0.278
CCTTACGTGTCACGAGGTTATAGCACGACGAGCG,1.42,1.62,0.447,1.29,0.663,2.43,2.05,1.6,0.219,0.814,2.43,2.16,0.0495,0.563,1.81,1.5,0.447,1.97,0.817,1.78
CAAACTAGGTCACGAAAGGTCAAAGACGAATGAC,7.6,8.07,7.51,7.29,2.75,6.72,10.4,8.57,8.01,8.93,8.52,9.24,4.91,4.77,6.85,7.05,2.93,7.89,4.46,5.69
CTACCAAGCTGAACAAGGTCGTTGATTACTATTC,0.51,0.731,0.686,1.31,-0.0286,0.706,-0.00663,0.00986,-0.206,-0.336,0.107,-0.452,0.163,0.158,0.308,1.39,1.02,1.31,0.561,0.523
GCTTGTAGATCAAGGTTAAGCAAGACTAAGCTAA,0.263,0.428,-0.624,0.0406,-0.925,1.77,1.05,1.94,0.405,1.6,1.5,1.36,-0.46,-0.377,0.0849,0.191,-0.43,1.07,-0.348,0.844
CAGACTGGGGCAAGGTTACCATAACGCACAGCCA,0.535,1.05,-0.312,1.07,-0.19,2.41,3.76,4.25,1.96,3.63,4.18,4.53,1.14,0.637,0.947,0.474,-0.134,0.82,0.141,1.8
GGAACGAGGGCACTCGAGTTGATAGCATGGCGAT,0.375,2.3,-0.535,-0.145,-0.549,1.4,1.27,0.984,-0.139,0.362,4.02,3.11,0.411,-0.728,-0.479,2.52,-0.193,0.513,-0.815,1.93
GCTGACAGGTGAAACGCAGGTAACTCAGGGTGGC,-0.217,0.213,-0.763,-0.392,-0.869,0.868,0.373,-0.307,-0.779,-0.533,1.22,0.804,-0.781,-1.24,-0.522,-0.223,-0.797,0.499,-1.1,0.773
CCTAGTTGGTCACGGTCACACACGCTATAGGTAC,0.611,0.906,1.21,0.81,0.982,0.843,1.61,1.34,0.766,0.795,2.6,3.1,1.29,1.48,1.79,0.642,0.636,0.844,1.66,2.53
TCTTGTAGATCAATAGAGGATAAGAAAGTGCGCT,0.574,0.33,-0.0873,-0.13,-0.142,0.415,0.389,1.46,2.75,2.25,1.63,0.366,0.6,1.05,0.615,0.475,0.185,0.654,0.232,0.029
TCTGCTGGGTCAGTTGGTCAGCTAACGAGCTGCC,0.384,-0.0859,-1.01,0.206,0.206,1.4,0.0356,1.6,1.09,1.19,2.22,2.74,0.569,-0.161,-0.167,0.0304,-0.922,0.33,-0.731,3.19
CCAAACAGGTGAAAGGTAACTCAGTCTGGTACGC,0.642,0.809,-0.217,1.09,-0.282,3.85,7.47,7.29,7.5,8.18,3.27,4.15,0.615,0.037,1.17,1.01,0.17,2.3,1.21,1.21
